# High-throughput results (PubChem BioAssay)
# This excerpt belongs to a sample that is enriched for hits.
# EphB4 ephrin blk: blocks human EphB4 binding to ephrin-B2; AID 720; inhibition, % at 7 µM; hit rate 0.15% among 97,000; EphB4 LBD / TNYL-RAW-Alexa532 peptide, fluorescence polarization; P54760;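 active = inhibition above the screen-wide mean inhibition plus 3 SD, cut at about 15% in these data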;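 also: 0% = DMSO wells and 100% = excess unlabeled TNYL-RAW peptide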
# hDAT+cocaine: changed human dopamine transporter uptake under cocaine IC80; B-score at 10 µM; AID 449768; hit rate 1.3% among 110,000; LLC-PK1 hDAT cells, [14C]-dopamine uptake with cocaine IC80; actives deviate in either direction;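 active = Z score or B-score, a plate-position-corrected score, falls beyond the plate's 99.7% confidence bounds, in either direction; inactive = both scores lie inside the 99.7% bounds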;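 also: scored against the spread of the other compound wells on the same plate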
# Target sequence (Q01959 whole entry, looked up): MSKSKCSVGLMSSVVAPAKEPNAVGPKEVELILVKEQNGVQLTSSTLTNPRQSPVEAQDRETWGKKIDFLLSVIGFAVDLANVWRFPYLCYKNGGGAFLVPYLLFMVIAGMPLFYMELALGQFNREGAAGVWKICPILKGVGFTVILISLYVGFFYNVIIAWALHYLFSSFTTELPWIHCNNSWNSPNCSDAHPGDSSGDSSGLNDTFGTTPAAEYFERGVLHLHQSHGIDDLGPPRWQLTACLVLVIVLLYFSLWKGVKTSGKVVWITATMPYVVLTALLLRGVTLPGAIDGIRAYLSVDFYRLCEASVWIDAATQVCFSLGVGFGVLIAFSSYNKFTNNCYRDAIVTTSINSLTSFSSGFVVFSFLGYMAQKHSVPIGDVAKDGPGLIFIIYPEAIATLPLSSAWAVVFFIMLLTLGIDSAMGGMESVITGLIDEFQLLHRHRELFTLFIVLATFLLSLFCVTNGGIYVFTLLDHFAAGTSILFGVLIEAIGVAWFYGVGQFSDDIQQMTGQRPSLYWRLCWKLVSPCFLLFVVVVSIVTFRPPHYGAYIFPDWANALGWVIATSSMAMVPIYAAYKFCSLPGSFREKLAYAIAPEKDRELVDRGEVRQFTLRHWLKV
# D1 mod: D1 dopamine receptor (human) allosteric modulation. P21728. AID 641. hit rate 5.9% among 58,000. HEK293 D1, CRE-luciferase, dopamine EC30 potentiation; actives deviate in either direction. B-score at 10 µM;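 active = luminescence count or its row- and column-corrected plate score outside the 99.7% band of the plate's sample wells, on either side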
# * = called active by the depositor; nt = no result given; [ ] = remark or other dose.
SMILES,EphB4 ephrin blk,hDAT+cocaine,D1 mod
Cc1c2cc(O)c(=O)cc-2oc2cc(O)c(O)cc12,49*[fluorescence artefact?],-0.23,nt
CCn1c(O)c(C=Nc2ccccc2)n(-c2ccccc2)c1=S,0,0.045,nt
COc1ccc(C)cc1NC(=O)CNC(=O)Cn1ccc2ccccc2c1=O,-7,-9*,0.28
CCCN1C(=O)c2cc(C(=O)NC3CCCCCC3)ccc2C1O (centres undefined),-7,0.52,-3.2*
CCCCC(O)(C(NC=O)C(=O)OC)C(F)(F)F (centres undefined),2,-8.6*,-0.017
c1ccc2nc(-c3nc4ccccc4o3)ccc2c1,nt,-0.83,-3.9*
COc1ccc(Cl)cc1N1Cc2ccccc2C1,1,-0.76,nt
COc1ccccc1NC(=O)CN1CCN(CC(=O)Nc2ccc3c(c2)OCO3)CC1,nt,-4.3*,0.19
Cc1ccc(S(=O)(=O)N2CCC[C@H]2C(=O)OC(C)C(=O)Nc2ncc(Cl)cc2Cl)cc1 (some centres undefined),3,-0.43,nt
Cc1ccc2oc3nc(C)c(C(=O)Nc4cccc(C(F)(F)F)c4)cc3c(=O)c2c1,1,0.12,nt
CCOc1ccc(N2C(=O)CC(N3CCC(NC(=O)Nc4ccccc4)CC3)C2=O)cc1 (centres undefined),5,-2*,-0.063
Fc1ccccc1N1CCN(Cc2nc(-c3ccc(Cl)cc3Cl)no2)CC1,2,-0.15,0.09
CC1(C)Cc2c(sc3nc(SCC(=O)NCc4ccco4)n(-c4ccccc4)c(=O)c23)CS1,0,2.8*,nt
Cc1oc(-c2nc3ccccc3n2C)cc1C(=O)c1ccccc1,1,-0.039,-3.8*
CCOC(=O)C(CC)Sc1nc2c(cnn2-c2ccccc2)c(=O)[nH]1 (centres undefined),5,0.17,2.8
Cc1ccc(NCc2nc3ccccc3n2C)cc1,-5,-1.3,-4.1*
COc1cccc(-c2ccc(=O)n(CC(=O)Nc3ccc(C(=O)N4CCCC4)cc3)n2)c1,-4,2.9*,nt
Clc1ccc(Sc2cc(Cl)c(-c3ccccc3)nn2)cc1,2,-0.58,nt
COc1ccc(Oc2cn[nH]c2-c2ccc(O)cc2O)cc1,-8,0.83,nt
Cc1ccc(Cn2c(=N)c(C(=O)NCc3ccco3)cc3c(=O)n4ccccc4nc32)cc1,3,nt,-1.3
COC(=O)C1=C(N)Oc2cc(C)[nH]c(=O)c2C1c1cccnc1 (centres undefined),-6,0.043,nt
COc1ccc(C(=O)CSc2nnnn2Cc2ccccc2)cc1,6,0.18,0.92
NC(=O)CC(NC(=O)Cc1ccc(Br)cc1)c1ccc(NCCc2ccccc2F)c([N+](=O)[O-])c1 (centres undefined),nt,-2,nt
Cc1ccc(-c2nn[nH]n2)cc1,1,-8.2*,nt
CC(=O)COc1ncn(-c2ccccc2)n1,-4,0.66,nt
SMILES,EphB4 ephrin blk,hDAT+cocaine,D1 mod
Cc1ccc(S(=O)(=O)N2CCN(CC(=O)NC(=O)NCc3ccccc3)CC2)cc1C,4,1.2,nt
Cc1cc(C)nc(Sc2ncnc3sc4c(c23)CCC4)n1,-1,1.2,nt
CC1(c2nnc(-c3ccccc3)o2)CC(c2ccccc2)=NO1 (centres undefined),nt,0.61,nt
CCn1c(CSc2nccn2C)nc2cc(C(=O)O)ccc21,15*,-0.96,-0.77
Cc1cc(C)c2nc(N3CCCC(C(=O)N4CCC(C(N)=O)CC4)C3)sc2c1 (centres undefined),1,0.65,-4.1*
OCCCn1c(C(CO)Nc2nc(-c3ccc(Cl)cc3)cs2)nc2ccccc21 (centres undefined),nt,2.5*,nt
Cc1nc2ccc(-c3ccccc3)cc2o1,-4,0.82*,-0.0071
COc1cccc(C(=O)Oc2cc(-c3ccccc3)no2)c1,-8,0.085,nt
CC1(C)C(c2ccccc2)=NC(c2ccc(F)cc2)N1O (centres undefined),3,0.72,0.15
O=C(CSc1nc(Nc2ccccc2)nc(N2CCOCC2)n1)N1CCc2ccccc21,-5,-1.1,1.2
COc1cc2[nH]c(=S)n(CC3CCCO3)c(=O)c2cc1OC (centres undefined),0,1,1.9
CCC(=O)Nc1ccc(S(=O)(=O)N2CCCCC2)cc1OC,-7,1.1,nt
Cc1ccc(NC(=O)/C(=C\c2ccccc2)NC(=O)/C=C/c2ccccc2)cc1,6,0.89,nt
CCCCC1(Cc2cccc([N+](=O)[O-])c2)C(=O)N(c2ccccc2)N(c2ccccc2)C1=O,5,-0.61,nt
O=C(CN(C(=O)CSc1nnc(COc2ccccc2)o1)c1ccc(F)cc1)NC1CCCC1,0,1.2,0.85
CC1(C)Cc2c(sc3nc(-c4ccccc4)n(N)c(=O)c23)CO1,7,-1.5,nt
COc1ccc(-c2cn3c(C)c(C(=O)Nc4cccc(NC(C)=O)c4)sc3n2)cc1,1,0.79,0.41
CCOC(=O)CN1C(=O)N[C@@H](CCc2ccccc2)[C@H](C(C)=O)[C@H]1C,nt,-0.71,nt
CC(C)CCNC(=O)c1c(CSc2ccc(Cl)cc2)noc1C(=O)NCc1ccccc1,nt,0.23,nt
CN(C)c1ccnc(N(Cc2ccccc2)Cc2ccccc2)c1C#N,8,1.2,nt
COC(=O)c1ccc(NC(=O)c2ccccc2N(C)S(C)(=O)=O)cc1,5,-2.7*,0.44
C1CCN(c2nc(N3CCCCC3)nc(N3CCNCC3)n2)CC1,-6,0.88,-0.048
CCOC(=O)c1c(NC(=O)CSc2n[nH]c(CNc3ccccc3)n2)sc(C)c1C,-12,-0.00099,nt
COc1ccccc1-c1nnc(SCC(=O)N2CCOCC2)o1,nt,-0.83,0.27
CCOC(=O)c1cccc2c1-c1ccccc1/C2=N/O,2,0.46,0.23
SMILES,EphB4 ephrin blk,hDAT+cocaine,D1 mod
COc1ccc(CC(=O)Nc2c3c(nn2-c2cccc(C)c2C)CS(=O)(=O)C3)cc1,-2,0.93,-0.16
COc1ccccc1-c1nnc2sc(-c3ccc(N(C)C)cc3)nn12,nt,nt,7.5*
COc1ccc(S(=O)(=O)O/N=C2\CCCc3ccccc32)cc1,-2,nt,nt
Cc1c(Cl)c(-c2n[nH]c(=S)n2-c2ccc(F)cc2)nn1C,-2,0.41,nt
Cc1ncc([N+](=O)[O-])n1CCOC(=O)c1ccc(Cl)cc1Cl,-2,0.14,nt
COc1ccc(Oc2coc3c(CN4CCOCC4)c(O)ccc3c2=O)cc1,-1,-7.4*,nt
CCN(CC)C(=O)C1CCN(S(=O)(=O)c2ccc3oc4ccccc4c3c2)CC1,-1,2.3*,-1.7
Cc1c(-n2cc(C(=O)c3cc(Br)ccc3O)cc(C#N)c2=O)c(=O)n(-c2ccccc2)n1C,3,-0.04,nt
O=C(CN(C(=O)CCC(=O)Nc1nccs1)c1ccc(F)c(Cl)c1)NCc1ccco1,nt,-0.11,0.29
CC(C)COC(=O)Nc1nnc(SCCOc2ccccc2)s1,-2,0.85,nt
O=C(CSc1ncnc2sc3c(c12)CCCCC3)NCc1ccco1,-2,-0.53,4.3
Cn1c(=O)c2c(nc(OCc3cccnc3)n2Cc2c(F)cccc2Cl)n(C)c1=O,-5,2.1,0.52
O=C1O[C@@H]([C@H](O)CO)C(O)=C1O,nt,0.0053,nt
CCOC(=O)N1CCc2c(sc3c2C(=O)NC(c2ccccc2)N3)C1 (centres undefined),-2,nt,0.33
CC1(C)CC(=O)c2cnc(NC(=O)CSc3nc4ccccc4o3)nc2C1,1,-0.19,-0.0083
